Screening data deposited in PubChem by National Center for Advancing Translational Sciences (NCATS).
S-ASM inh – blocks human secretory acid sphingomyelinase; P17405; placental ASM, HMU-PC fluorogenic substrate, 60 min; Potency, µM (titrated, usually from 57.5 µM), most hits filed as inhibitors; actives 0.006% (n = 340,000); AID 504937
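Human placenta-derived ASM enzyme was preincubated with compound for 10 minutes at room temperature, then given fluorogenic substrate HMU-PC0 (9 uM final) for 60 minutes at 37 °C; a pH 10 stop preceded fluorescence reading at Ex 386/Em 447 nm.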
IDH1 R132H inh – blocks human mutant IDH1 R132H enzyme; actives 0.093% (n = 390,000); IDH1-R132H enzyme, NADPH consumption, diaphorase/resazurin fluorescence; Potency, µM (highest dose often 76.6 µM), usual class: inhibitors; note: nearly all actives have a fitted effect of over 65% in size
Target sequence (O75874 whole entry R132H, stated change not applied): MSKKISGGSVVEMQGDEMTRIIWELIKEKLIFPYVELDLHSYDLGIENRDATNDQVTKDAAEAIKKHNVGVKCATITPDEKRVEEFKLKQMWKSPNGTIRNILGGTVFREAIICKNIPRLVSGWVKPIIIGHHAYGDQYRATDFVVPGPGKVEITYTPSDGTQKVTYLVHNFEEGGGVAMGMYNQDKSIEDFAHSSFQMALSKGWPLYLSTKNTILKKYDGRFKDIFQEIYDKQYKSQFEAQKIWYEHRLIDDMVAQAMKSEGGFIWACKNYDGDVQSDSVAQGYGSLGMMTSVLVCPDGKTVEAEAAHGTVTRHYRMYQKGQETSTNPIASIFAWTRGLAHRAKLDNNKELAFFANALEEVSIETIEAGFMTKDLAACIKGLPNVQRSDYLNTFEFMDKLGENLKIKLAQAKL
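IDH1-R132H (0.5 ug/mL dispensed) in pH 7.5 Tris buffer was preincubated 30 min with compound, then given a substrate mix of 0.016 mM NADPH and 2 mM alpha-KG for 80 min at room temperature; remaining NADPH was read by diaphorase/resazurin fluorescence.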
KCNH2 3.1 inh – blocks the human KCNH2 3.1 channel isoform | U2OS KCNH2 3.1, thallium flux FluxOr; stronger effect = lower value | activity change, % (tested at about 1.8 µM) | actives 0.95% (n = 340,000);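 active = maximum activity change below -70%; inconclusive = maximum activity change from -70% to -50%; inactive = maximum activity change above -50%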;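 note: thallium influx rate constant from kinetic fluorescence after stimulation buffer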
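Steps: virus added to U2OS suspension (4 h, RT, dark); medium with 10% FBS added, cells plated, 37 C overnight; FluxOr/Red40 loading buffer 45 min RT; stimulation buffer, 2 min kinetic read; rate constant normalized.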
KCNH2 WT inh – blocks the wildtype human KCNH2 potassium channel. Q12809. U2OS, BacMam KCNH2, thallium flux FluxOr; stronger effect = lower value. activity change, % at 1.84 µM. actives 0.37% (n = 340,000). AID 720551;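 active = maximum activity change below -70%; inconclusive = maximum activity change between -70% and -50%; inactive = maximum activity change above -50%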
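U2OS cells transduced with wild-type KCNH2 virus are loaded with FluxOr dye for 45 min, and thallium flux is measured in kinetic reads before and after stimulation buffer. Rate constants are normalized to DMSO controls.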
Anesthetic bind – binds horse apoferritin like a general anesthetic; P02791; apoferritin/1-aminoanthracene competitive binding, fluorescence; Potency, µM (top dose mostly 77.5 µM), actives largely listed as inhibitors; actives 0.074% (n = 350,000); note: nearly all actives have a fitted effect of over 20% in size
Target sequence (P02791 2-175 limits assumed): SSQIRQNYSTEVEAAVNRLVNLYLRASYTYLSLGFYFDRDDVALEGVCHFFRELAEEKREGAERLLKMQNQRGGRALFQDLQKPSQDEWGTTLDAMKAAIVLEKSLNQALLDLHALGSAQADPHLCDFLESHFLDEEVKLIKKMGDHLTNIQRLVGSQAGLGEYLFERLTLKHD
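Probe: 1-aminoanthracene (50% saturated, PBS). Protein: horse-spleen apoferritin, 10 uM. Incubation: 10 min, room temperature. Detection: 380 nm excitation, 535 nm emission. Analysis: normalized response, four-parameter Hill.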
IDH1 autofl – counter-screen for mutant IDH1 inhibitors: fluorescence interference; inhibition of signal, % at 51.2 µM; shares compounds with IDH1 R132H inh; Resorufin detection reagent fluorescence interference, cell-free; 750 tested, under 10 active
WT IDH1 inh – wild-type IDH1 (human) inhibition counterscreen; shares compounds with IDH1 R132H inh; WT IDH1 enzyme, NADPH diaphorase/resazurin fluorescence; Potency, µM (highest dose often 115 µM), actives largely listed as inhibitors; actives 9% (n = 750); AID 623995; note: nearly all actives have a fitted effect of over 55% in size
Target sequence (O75874 whole entry, looked up): as the sequence (O75874 whole entry R132H, stated change not applied) above, with H132R counted along it
IDH1 R132H conf – inhibits human mutant IDH1 enzyme in cherrypick confirmation; Potency, µM (series often up to 76.6 µM), most hits filed as inhibitors; IDH1 R132H enzyme, NADPH diaphorase/resazurin fluorescence; actives 83% (n = 750); AID 624002; shares compounds with IDH1 R132H inh; note: nearly all actives have a fitted effect of over 50% in size
Each line names hits and unclear results; the compound was inactive in the other large screens (follow-up assays come after a bar, where shown). In the library only some 1.2% were active in any assay of this set; here they are far more common. Unless noted, calls come from the whole dose curve; as a rule, active = well fitted curve in the direction sought with a large enough effect; inconclusive = small, poorly fitted or top-dose-only effect, or another doubt; inactive = no such curve, though single readings can be large; an effect the other way counts as inactive or inconclusive.

CC(C)C[C@H]1CN([C@@H](Cc2ccc(O)cc2)CN2CCC[C@@H]2CN2C(=O)C(=O)NC[C@@H]2Cc2ccccc2)C(=O)C(=O)N1CC1CCCCC1	IDH1 R132H inh 45µM (no result: Anesthetic bind) | IDH1 autofl inactive | WT IDH1 inh inactive | IDH1 R132H conf 14µM
C=CCn1c(SCc2nc3sc(C(=O)O)c(C)c3c(=O)[nH]2)nnc1-c1ccc(C(C)(C)C)cc1	IDH1 R132H inh inconclusive | IDH1 autofl inactive | WT IDH1 inh inactive | IDH1 R132H conf 22µM
COc1ccc(-c2ccc3c(c2)S(=O)(=O)c2cccc(C(=O)NC4CCCC4)c2C3=O)cc1OC	none (no result: Anesthetic bind)
Cc1ccc(C(=O)NCC(c2ccco2)S(=O)(=O)c2ccc(Cl)cc2)cc1C (centres undefined)	none (no result: S-ASM inh, KCNH2 3.1 inh, KCNH2 WT inh)
Cc1ccc(C(C(=O)NC2CCCC2)N(C(=O)Cc2cccs2)c2ccc(C)c(C)c2)o1 (centres undefined)	IDH1 R132H inh 5.2µM | IDH1 autofl inactive | WT IDH1 inh inactive | IDH1 R132H conf 4.5µM
COc1ccc(C)cc1NC(=O)N1CCN(S(=O)(=O)c2ccc3c(ccn3C)c2)CC1	none (no result: S-ASM inh, KCNH2 3.1 inh, KCNH2 WT inh)
COc1ccc(N(C(=O)Cn2cnc3ccccc32)C(C(=O)NC2CCCCC2)c2ccccc2)cc1 (centres undefined)	IDH1 R132H inh 9.3µM | IDH1 autofl inactive | WT IDH1 inh inactive | IDH1 R132H conf 2.8µM
CCOC(=O)c1cc(-c2cccs2)nc2c1c(C)nn2-c1ccccn1	IDH1 R132H inh 15µM | IDH1 autofl inactive | WT IDH1 inh inactive | IDH1 R132H conf 20µM
COc1ccc(S(=O)(=O)c2cnc3ccc(Cl)cc3c2N2CCCCC2C)cc1 (centres undefined)	none (no result: S-ASM inh, KCNH2 3.1 inh, KCNH2 WT inh)
COc1ccc(Cn2ccc3nc(C)c(C(=O)Nc4ccc(OC)cc4)cc3c2=O)cc1	Anesthetic bind inconclusive (no result: S-ASM inh, KCNH2 3.1 inh, KCNH2 WT inh)
CCN(CC)S(=O)(=O)c1ccc2c(c1)N(CC(=O)Nc1ccc(Cl)cc1)C(=O)C1CCCN21 (centres undefined)	IDH1 R132H inh inconclusive, Anesthetic bind inconclusive (no result: S-ASM inh, KCNH2 3.1 inh, KCNH2 WT inh) | IDH1 autofl inactive | WT IDH1 inh inactive | IDH1 R132H conf 28µM
CC(=O)N1CCN(c2ccccc2NC(=O)c2ccc(-c3cccc([N+](=O)[O-])c3)o2)CC1	IDH1 R132H inh inconclusive | IDH1 autofl inactive | WT IDH1 inh inactive | IDH1 R132H conf inconclusive
CCN(CC)C(=O)Cn1c(=O)n(Cc2ccc(C(=O)NCCc3ccc(OC)c(OC)c3)cc2)c(=O)c2ccccc21	none (no result: S-ASM inh, KCNH2 3.1 inh, KCNH2 WT inh)
Cc1nn(-c2ccccc2)c2nc(-c3cccs3)cc(C(=O)NN)c12	IDH1 R132H inh 52µM | IDH1 autofl inactive | WT IDH1 inh inactive | IDH1 R132H conf inactive
CC(C)C[C@@H](CN1CCC[C@@H]1CN1C(=O)C(=O)NC[C@@H]1Cc1ccccc1)N1C[C@H](Cc2ccccc2)N(CC2CCCCCC2)C(=O)C1=O	IDH1 R132H inh 40µM (no result: Anesthetic bind) | IDH1 autofl inactive | WT IDH1 inh inactive | IDH1 R132H conf 20µM
COC(=O)N1CC=CC1(C)C(=O)O (centres undefined)	none (no result: S-ASM inh, IDH1 R132H inh, KCNH2 3.1 inh, KCNH2 WT inh)
COc1ccc(OC)c(C2=Nn3c(nnc3-c3ccc(OC)c(OC)c3)SC2)c1	none (no result: S-ASM inh, IDH1 R132H inh, KCNH2 3.1 inh, KCNH2 WT inh)
O=C(/C=C/c1cccs1)Nc1scc(-c2ccccc2)c1C(=O)O	IDH1 R132H inh inconclusive | IDH1 autofl inactive | WT IDH1 inh 35µM | IDH1 R132H conf 35µM
COC(=O)C1=C(C)N(Cc2ccccc2)C2=C(C(C)=O)C[C@@](O)(C(=O)OC)C(=O)N2C1c1ccccc1 (some centres undefined)	none (no result: S-ASM inh, IDH1 R132H inh, KCNH2 3.1 inh, KCNH2 WT inh)
CCc1cc2c3c(c(=O)oc2cc1OC(C)C(=O)O)CCCC3 (centres undefined)	none
CCC(=O)Oc1ccc2c(=O)c(-c3ccc4ccccc4n3)c(CC)oc2c1C	IDH1 R132H inh 52µM | IDH1 autofl inactive | WT IDH1 inh inactive | IDH1 R132H conf 7.1µM
O=C1C2=CC[C@H]3C(=O)N(Cc4ccc5c(c4)OCO5)C(=O)[C@@H]3[C@@H]2[C@H](O)[C@@H]2O[C@H]12	none (no result: S-ASM inh, IDH1 R132H inh, KCNH2 3.1 inh, KCNH2 WT inh)
O=C(CSc1nc2nc(-c3cccs3)cc(C(F)(F)F)c2c(=O)[nH]1)Nc1ccc(F)c(F)c1	IDH1 R132H inh inconclusive, Anesthetic bind inconclusive | IDH1 autofl inactive | WT IDH1 inh inconclusive | IDH1 R132H conf 45µM
CC1C/C(=C\c2cccnc2)C(=O)/C(=C/c2cccnc2)C1 (centres undefined)	IDH1 R132H inh inconclusive | IDH1 autofl inactive | WT IDH1 inh inactive | IDH1 R132H conf 45µM
CCOC(=O)C1=C(C)OC2(O)c3ccccc3C(=O)C12O (centres undefined)	IDH1 R132H inh inconclusive | IDH1 autofl inactive | WT IDH1 inh inactive | IDH1 R132H conf inconclusive
COCCN(CCOC)c1nc(C)nc2c1nc(-c1ccccc1)n2CC1CCN(C)CC1	none (no result: S-ASM inh, IDH1 R132H inh, KCNH2 3.1 inh, KCNH2 WT inh)
O=[N+]([O-])c1ccc(S(=O)(=O)NCCN2CCOCC2)cc1	none
CC(=O)OC[C@H]1O[C@@H](O/N=C2/[C@H]3O[C@@H]3[C@@H](O)[C@H]3[C@H]2CCn2c(=O)n(-c4ccccc4)c(=O)n23)[C@H](OC(C)=O)[C@@H](OC(C)=O)[C@@H]1OC(C)=O	none (no result: S-ASM inh, IDH1 R132H inh, KCNH2 3.1 inh, KCNH2 WT inh)
